Laboratory results as given in PubChem BioAssay (NCATS).
Values joined by “and” are separate entries in the source; they are usually repeats but may differ in a detail not shown here. Equal entries are not always repeated. Inconclusive results are not listed. A number with no mark means an inactive call. Calls follow the shape of the dose curve; as a rule, active = well fitted activation curve with a large enough effect; inconclusive = small, poorly fitted or top-dose-only effect; inactive = no such curve, though single readings can be large or run the other way.

These compounds were tested against Cellular tumor antigen p53 (Homo sapiens) (UniProt P04637) (assay: Primary qHTS for small molecule compounds that upregulate eGFP-tagged delta133p53alpha (in N-terminal) cells. (AID 2060322;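 also: series mostly up to about 56 µM; 0% = DMSO vehicle and 100% = reference activator; nearly all actives have a fitted effect of over 75% in size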)). Details: NCI-H358 eGFP-delta133p53alpha fluorescence, 24 h; activation: hits give high values.
Cellular tumor antigen p53 (Homo sapiens), sequence (P04637 whole entry, looked up): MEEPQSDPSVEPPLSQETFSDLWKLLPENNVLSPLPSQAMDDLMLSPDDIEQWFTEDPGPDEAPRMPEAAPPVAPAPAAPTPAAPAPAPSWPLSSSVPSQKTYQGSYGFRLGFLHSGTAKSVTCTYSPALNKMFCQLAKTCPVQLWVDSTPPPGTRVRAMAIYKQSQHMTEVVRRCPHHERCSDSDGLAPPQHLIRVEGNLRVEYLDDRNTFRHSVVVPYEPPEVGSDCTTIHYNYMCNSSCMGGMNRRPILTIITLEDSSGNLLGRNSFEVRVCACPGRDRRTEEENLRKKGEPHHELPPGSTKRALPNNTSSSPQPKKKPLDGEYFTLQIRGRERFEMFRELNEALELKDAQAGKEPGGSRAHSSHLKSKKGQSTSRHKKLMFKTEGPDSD
How it was run: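 NCI-H358 cells pre-induced 24 h with 10 ng/ml doxycycline to express N-terminal eGFP-delta133p53alpha, then dosed 24 h at 37C without doxycycline; fixed, Hoechst-stained, GFP intensity by laser scanning cytometry, normalized to DMSO (0%) and 57.5 uM 5-azacytidine (100%).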

Compared with COc1cc(O)cc(C)c1C(=O)O[C@@H]1[C@H](O)[C@@H](CO)O[C@H]1n1ccc(=O)[nH]c1=O, COc1cc(C(C)=O)ccc1O[C@@H]1O[C@H](CO)[C@@H](O)[C@H](O)[C@H]1O is lower in activation: 11.5% for the first, -7.63% for the second.

Compared with Cc1ccc(S(=O)(=O)N2CCC[C@H]2c2ccc(F)cc2)cc1, O=S(=O)(Nc1ccc(C(O)(C(F)(F)F)C(F)(F)F)cc1)c1cccs1 is lower in activation: 8.93% for the first, -12.3% for the second.

First: CCOc1cn(-c2ccc(F)cc2C)nc1C(=O)Nc1ccc(Oc2ccnc3cc(OC)c(OC)cc23)c(F)c1
Second: COc1ccc(CC(=O)NCc2ccccc2-c2ccccc2C(=O)NCCc2cccnc2)cc1
The activation of the first is higher: 12.5% for the first, 0.955% for the second.

First: C=C1[C@H](OC(C)=O)[C@H]2[C@@H](OC(=O)c3ccccc3)[C@@H](C)C[C@]2(O)[C@@H](OC(C)=O)[C@H](C)/C=C/C(C)(C)C(=O)[C@H](OC(C)=O)[C@H]1OC(C)=O
Second: CC(=O)OC1C(O)/C(C)=C\C2C(OC(=O)c3ccccc3)C(C)CC2(OC(C)=O)C(OC(C)=O)C(C)/C=C/C(C)(C)C1OC(C)=O (centres undefined)
The activation of the first is higher: -3.57% for the first, -20.5% for the second.

First: O=C(/C=C/c1ccc(O)cc1)OCC1=CC2OC(=O)C3=CO[C@@H](O[C@@H]4O[C@H](CO)[C@@H](O)[C@H](O)[C@H]4O)[C@H]1[C@@H]32 (some centres undefined)
Second: CC1=C(C(=O)O)/C(=C\CO[C@@H]2O[C@H](CO)[C@@H](O)[C@H](O)[C@H]2O)C(OC(=O)/C=C\c2ccc(O)cc2)C1 (some centres undefined)
The activation of the first is lower: 0% for the first, 8.93% for the second.

First: CO[C@@]12CC3[C@@H]([C@@H](O)[C@@H](OC(C)=O)C4[C@](C)(COC(C)=O)CCC[C@]34C)[C@@H](C)C1=CC(=O)O2 (some centres undefined)
Second: CC(=O)OC[C@]12[C@H](OC(C)=O)C(=O)[C@@H]3[C@@H](O)[C@@]14O[C@@]3(C)COC(=O)c1cccnc1[C@@H](C)[C@H](C)C(=O)O[C@@H]([C@H](O)[C@@H]2OC(C)=O)[C@]4(C)O
The activation of the first is higher: -3.05% for the first, -8.04% for the second.

Compared with C[C@@H]1O[C@@H](O[C@H]2[C@H](O)[C@@H](C(=O)O)O[C@@H](O[C@H]3CC[C@@]4(C)C(CC[C@]5(C)C4CC=C4C6CC(C)(C)CC[C@]6(C(=O)O)CC[C@]45C)C3(C)C)[C@@H]2O[C@@H]2OC[C@@H](O)[C@H](O)[C@H]2O)[C@H](O)[C@H](O)[C@H]1O (some centres undefined), CC1(C)CC[C@]2(C(=O)O)CC[C@]3(C)C(=CCC4[C@@]5(C)CC[C@H](O[C@H]6O[C@H](C(=O)O)[C@@H](O)[C@H](O[C@@H]7O[C@H](CO)[C@H](O)[C@H](O)[C@H]7O)[C@H]6O)C(C)(C)C5CC[C@]43C)[C@@H]2C1 (some centres undefined) is lower in activation: 2.68% for the first, -5.36% for the second.

Going from C/C(=C\C(=O)C(C)C1CCC2C3=C(CCC21C)C1(C)CCC(=O)C(C)(C)C1(O)CC3)C(C)(C)O (centres undefined) to COC(=O)C12CCC(C)C(C)C1C1=CCC3C4(C)CCC(OC(C)=O)C(C)(C)C4CCC3(C)C1(C)CC2 (centres undefined), the activation rises from -16.8% to -12.2%.

Compared with CN1[C@@H]2CC[C@H]1CC(NC(=O)n1c(=O)[nH]c3ccccc31)C2 (some centres undefined), OC1COC(OCC2OC(OCCc3ccccc3)C(O)C(O)C2O)C(O)C1O (centres undefined) is lower in activation: -9.21% for the first, -11.5% for the second.

Going from CC1(C)CCCC2(C)C1CC=C1C(=O)OC(O)C12O (centres undefined) to CC(/C=C/[C@]1(O)[C@@]2(C)CO[C@@]1(C)C[C@@H](O)C2)=C\C(=O)O[C@@H]1O[C@H](CO)[C@@H](O)[C@H](O)[C@H]1O, the activation falls from -6.11% to -16.8%.

Going from CC[C@H]1OC(=O)[C@H](C)[C@@H](O[C@H]2C[C@@](C)(OC)[C@@H](O)[C@H](C)O2)[C@H](C)[C@@H](O[C@H]2O[C@H](C)C[C@H](N(C)C)[C@H]2O)[C@](C)(O)C[C@@H](C)C(=O)[C@H](C)[C@@H](O)[C@]1(C)O to C=C1CC[C@@H]2[C@@](C)(CO[C@@H]3O[C@H](CO)C(O)[C@H](O)C3O)[C@H](O)CC[C@@]2(C)[C@@H]1CC/C(C)=C/CO (some centres undefined), the activation falls from 9.67% to -5.36%.

With O=C(O)c1ccc(Nc2ncc3c(n2)-c2ccc(Cl)cc2C(c2c(F)cccc2F)=NC3)cc1 the activation was 139% and 6.25%.
In the case of CC/C=C(\C(=O)N[C@@H]1C(=O)N2C(C(=O)OCOC(=O)C(C)(C)C)=C(COC(N)=O)CS[C@H]12)c1csc(N)n1, the activation is reported as 2.82% and -18.4%.
